# D2 PAM-1 = D2 dopamine receptor (human) potentiation. potentiation, % at 10 µM. 340,000 compounds, 0.34% hits. HEK293 T-REx D2, calcium flux, EC20 dopamine potentiation. P14416;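 active = potentiation over 3 SD above the plate norm, cut at about 30% in these data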; also: 0% is about no effect
# Target sequence (P14416 whole entry, looked up): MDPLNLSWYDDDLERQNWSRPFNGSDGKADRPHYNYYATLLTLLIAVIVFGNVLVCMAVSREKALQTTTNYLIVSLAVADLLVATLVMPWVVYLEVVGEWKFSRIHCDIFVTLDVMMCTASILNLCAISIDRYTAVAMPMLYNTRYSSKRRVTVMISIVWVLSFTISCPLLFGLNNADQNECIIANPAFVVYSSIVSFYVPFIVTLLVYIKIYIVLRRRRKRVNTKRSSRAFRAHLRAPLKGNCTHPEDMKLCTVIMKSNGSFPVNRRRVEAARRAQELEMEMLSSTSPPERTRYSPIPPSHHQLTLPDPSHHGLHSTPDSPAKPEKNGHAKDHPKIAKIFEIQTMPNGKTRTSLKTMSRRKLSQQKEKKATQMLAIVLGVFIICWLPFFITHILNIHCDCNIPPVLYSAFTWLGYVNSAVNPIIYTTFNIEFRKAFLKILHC
#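 Primary screen. Calcium kinetics in induced HEK293 T-REx D2 cells: compound pre-addition 180 s, EC20 dopamine, 180 s more.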
# D2 PAM-2 = potentiates the human D2 dopamine receptor allosterically; P14416; DiscoveRx D2 beta-arrestin cells, luminescence, 90 min; 100% = 57 uM dopamine signal; potentiation, % (no concentration beside the values); 360,000 compounds, 0.23% hits; in the data active = potentiation above about 50%; inconclusive = mostly about 30% to 49%
#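 D2 cells co-treated with compound plus 50 nM dopamine (EC20) for 90 min at 37 deg C to detect potentiation. Beta-arrestin recruitment was read as enzyme-fragment luminescence after 1 h at ambient temperature. Full response was set by 57 uM dopamine.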
# D2 ag-1 = agonists of human D2 dopamine receptor (beta-arrestin); DiscoveRx PathHunter D2 beta-arrestin, luminescence, 90 min; 100% = 57 uM dopamine signal; 360,000 compounds, 0.084% hits; AID 624465; P14416; activation, % (test concentration not listed); in the data active = activation above about 40%; inconclusive = between about 15% and that limit
#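 DiscoveRx PathHunter D2 beta-arrestin cells (2,100/well) attached overnight, then compound-stimulated 90 min at 37 C in HBSS/10 mM HEPES/0.1% Tween-20 buffer; beta-galactosidase complementation read by luminescence after 1 h at ambient temperature. Dopamine 57 uM final (EC100) as control.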
# D2 antagonist = D2 dopamine receptor (human) antagonism; inhibition, % at 10 µM; AID 485344; P14416; 340,000 compounds, 2% hits; HEK293 TREx D2 cells, calcium flux, dopamine EC80; in the data active = inhibition above about 30%; inactive = below that, where a call was filed; also: 0% is about no effect
#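 Dopamine at EC80 is the agonist stimulus; test compounds precede it by 180 s. Calcium flux read kinetically in a force-coupled, inducible HEK293 T-REx D2 cell line.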
# D2 ag-2 = D2 dopamine receptor (human) agonism | P14416 | HEK293 T-REx D2 cells, calcium flux agonist mode | activation, % at 2 µM | 340,000 compounds, 0.53% hits | AID 485358;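 active = activation over 3 SD above normal in the single-dose calcium agonist read, cut at about 30% in these data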; also: 0% is about no effect
#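 In this primary screen, compounds producing a positive calcium signal within 180 s of addition to tetracycline-induced, force-coupled HEK293 Trex D2 cells are flagged; cells are dye-loaded with a no-wash calcium kit beforehand.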
# D3 arrestin ag = D3 receptor agonism confirmed, beta-arrestin readout; DiscoveRx D3 beta-arrestin cells, luminescence, 90 min; 2,300 compounds, 4% hits; AID 720506; Potency, µM (doses to about 76.9 µM), inactives show at the highest dose activation, most hits filed as activators; shares compounds with D2 ag-2;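 also: potency is read from the fitted curve at half-maximal effect; 100% = dopamine control response; nearly all actives have a fitted effect of over 70% in size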
# D2 ag-3 = D2 receptor agonism, beta-arrestin counterscreen. shares compounds with D2 ag-2. DiscoveRx PathHunter D2 beta-arrestin, luminescence, 90 min; response scale: percent relative to full dopamine signal. Potency, µM (series often up to 76.9 µM), without a hit: at the highest dose activation, usual class: activators. 2,300 compounds, 5.9% hits. AID 720507; also: potency is read from the fitted curve at half-maximal effect; % of control where 0% means no effect; nearly all actives have a fitted effect of over 70% in size
# Numbers without * were called inactive; u = inconclusive; x = not tested or not shown; ! = repeats disagree. Sampled rows, rich in hits. Any-hit rate of the full collection: about 2.4%. Unless noted, calls follow the shape of the dose curve; as a rule, active = well fitted activation curve with a large enough effect; inconclusive = small, poorly fitted or top-dose-only effect; inactive = flat fitted curve, though single readings scatter.
SMILES,D2 PAM-1,D2 PAM-2,D2 ag-1,D2 antagonist,D2 ag-2,D3 arrestin ag,D2 ag-3
COc1ccc(OC)c(-c2nc(CN3CCN(C(=O)c4ccco4)CC3)c(C)o2)c1,-11,-11,8,16,49*,5%,7%
CN(C)S(=O)(=O)c1cccc(NC(=O)CSc2ncnc3ccccc23)c1,x,5,13,x,x,u,u
CCOC(=O)C1CCN(Cc2ccc(C(=O)OC)cc2)CC1,-24,-18,2,-9,0,x,x
Cc1c(NC(=O)COC(=O)/C=C/c2cccc(Cl)c2)c(=O)n(-c2ccccc2)n1C,0,-5,-4,14,-1,x,x
CC(C)Oc1ccc(C2CC(=O)N(c3ccccc3)C2=O)cc1 (stereo not given),x,22,-1,x,x,x,x
CCOC(=O)c1c(-c2ccc(C)cc2)cn2ccccc12,-9,-16,-2,7,1,x,x
CCC(C)Nc1ccc(NC(C)CC)cc1 (stereo not given),0,-2,7,-10,1,1%,14%
Cc1cccc(OCC(O)CN2CCN(c3ccccn3)CC2)c1C (stereo not given),-21,-21,u,78*,72*,21%,u
CC(C)(C)c1ccc(NC(=O)Cn2cnc3cc([N+](=O)[O-])ccc3c2=O)cc1,-3,27,u,-5,0,x,x
Cc1cc(N2CCOCC2)nc(N)n1,-9,-3,-2,26,41*,-3%,-3%
CC(C)(C)NC(=O)C(c1ccccn1)N(C(=O)C1CSC(=O)C1)c1cccc(F)c1 (stereo not given),6,-1,3,4,0,x,x
Oc1nc(Nc2ccc(F)cc2)sc1/C=C1\C=Nc2ccccc21,-7,-17,0,9,-1,x,x
CC(C)(C)C(=O)/C=c1\s/c(=C\c2ccc(-c3ccc([N+](=O)[O-])cc3)o2)c(=O)n1CC(=O)NC(N)=O,-29,4,4,91*,206*,x,x
Cc1ccn(CCSCC(=O)O)n1,-9,8,4,11,0,x,x
C[C@@H](CN1CCC(Cc2ccccc2)CC1)[C@@H](O)c1ccc(O)cc1,x,6,-4,x,x,7%,27%
COc1ccccc1CNS(=O)(=O)c1cc2c3c(c1)CCN3C(=O)CC2,11,u,0,75*,0,10%,8%
COc1ccc([C@H]2CC(=O)C=C(c3cccc(OCc4ccccc4)c3)C2)cc1,-7,-12,-3,9,-1,-11%,-3%
COc1ccc(C2=CC(=O)C[C@H](c3ccc(OC)c(OC)c3)C2)cc1,14,-5,-4,2,0,9%,17%
Cc1ccc(N2C(=O)c3cccc4c([N+](=O)[O-])ccc(c34)C2=O)c2cccnc12,3,-12,-3,19,3,x,x
COc1ccc(C(=O)CCN2CCN(c3ccccc3F)CC2)cc1,-25,-35,2,82*,28,4%,0%
Cc1ccc(S(=O)(=O)N2CCCCC2)cc1NC(=O)CSc1nnc(C2CC2)n1N,x,-3,-2,x,x,x,x
Cc1ccc(CN2CCN(c3cccc4[nH]ccc34)CC2)cc1,-21,-25,u,72*,73*,-5%,u
O=C(Nc1nccs1)c1nc[nH]c1C(=O)N1CCc2ccccc2C1,4,-10,-7,2,0,x,x
Cc1ccc(NC(=O)c2nc[nH]c2C(=O)N2CCN(C(=O)OC(C)(C)C)CC2)cc1,-12,-7,-2,15,-1,-7%,-2%
O=C(Cn1cncn1)N/N=C/c1cc([N+](=O)[O-])ccc1O,-10,-24,-10,52*,0,3%,-15%
SMILES,D2 PAM-1,D2 PAM-2,D2 ag-1,D2 antagonist,D2 ag-2,D3 arrestin ag,D2 ag-3
Cc1ccc(Cn2ccn(Cc3ccc(C)cc3)c(=O)c2=O)cc1,-2,x,x,x,1,x,x
Cc1sc2ncn(CC(=O)Nc3ccc(F)cc3F)c(=O)c2c1S(=O)(=O)N1CCC(C)CC1,-6,x,x,x,0,x,x
O=C(NC1CCCC1)C1CCC(CNS(=O)(=O)c2ccc(F)cc2)CC1 (stereo not given),7,-2,-2,15,-1,-9%,0%
Cc1cc(C)cc(N2C(=O)C=CC2=O)c1,x,-51,-6,x,x,x,x
COc1ccc(CCNC(=O)CSc2nnnn2-c2cccc(C(C)=O)c2)cc1OC,1,x,x,x,0,x,x
CC1CCCC(C)N1C(=O)CN1c2cccc3cccc(c23)S1(=O)=O (stereo not given),x,1,3,x,x,x,x
O=C(c1ccc(F)c(S(=O)(=O)N2CCOCC2)c1)N(c1ccccc1)c1ccccn1,x,-1,-1,x,x,-7%,u
COc1ccc2cc(C(=O)C3CCCN(Cc4cnc(N5CCOCC5)s4)C3)ccc2c1 (stereo not given),-14,-5,0,-4,36*,-9%,0%
Cc1nn(CCCC(=O)Nc2cccc(C(F)(F)F)c2)c(=O)c2nn(-c3ccccc3)c(C)c12,-6,x,x,x,0,x,x
CC(=O)Nc1ccc(/C=N/N2C(=O)NC(C)(c3ccc(OC(F)F)cc3)C2=O)cc1 (stereo not given),-14,-14,-2,47*,37*,-8%,-4%
Cc1cc(-c2cc(C(=O)Nc3ccccc3)on2)nc(NCC2CC2)n1,x,-4,2,x,x,x,x
CCCCCNC(=O)CCn1c(=O)[nH]c2ccccc2c1=O,-9,x,x,x,0,x,x
N#CCC(=O)Nc1ccc(C(=O)NNC(=O)CCN2CCN(c3ccccc3)CC2)cc1,x,-1,u,x,x,u,u
O=[N+]([O-])c1ccc(CN2CCN(c3ncccn3)CC2)cc1,-27,u,49*,85*,83*,u,18µM*
CCOc1cccc(-c2c(C(=O)N/N=C(\C)c3cccs3)nnn2-c2nonc2N)c1,9,2,-5,16,18,-4%,-3%
O=C(CN1C(=O)NC2(CCCC2)C1=O)Nc1nc(-c2ccc(F)cc2)cs1,3,1,-2,13,1,-7%,3%

# Screening data: PubChem, National Center for Advancing Translational Sciences (NCATS)
